An excerpt weighted towards active compounds, which were near 20% of everything screened.
Pf growth 96h: P. falciparum growth inhibition at 96 hour, primary screen for plastid delayed-death inhibitors; AID 504834; 320,000 tested, 6.9% active; P. falciparum luciferase reporter growth, 96 h; Potency, µM (doses to about 28.7 µM), hits mostly inhibitors
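Luminescence readout: decreased luciferase signal marks inhibited growth of reporter-expressing P. falciparum in infected red cells (2% hematocrit, 0.05% parasitemia final), exposed to compound two generations (96 h, 37 C, 5% CO2).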
Shiga inhibitor: Shiga toxin inhibition | Vero cells, Shiga toxin protein synthesis inhibition reporter | inhibition, % at 38.7 µM | 290,000 tested, 9.2% active; in the data active means inhibition mostly above about 28%, no sharp cut-off; inactive means mostly below about 43%
Cycloheximide cs: counter-screen hit for Shiga toxin inhibitors, cycloheximide. cell reporter, cycloheximide protein synthesis inhibition counterscreen. max response, %. 300,000 tested, 12% active. AID 2314; in the data active means max response mostly above about 13%, no sharp cut-off; inactive means mostly below about 14%; further: read at 38.3 µM for the half of the compounds with a filed dose
Pf growth 48h: inhibits P. falciparum growth in the first generation, 48 h. P. falciparum luciferase growth in erythrocytes, 48 h. Potency, µM (series often up to 28.7 µM), actives largely listed as inhibitors. 310,000 tested, 5.9% active. AID 504832
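Luminescence readout; reporter = integrated firefly luciferase in P. falciparum. RBC culture at 2% hematocrit, 0.1% parasitemia final, 37 C/5% CO2; decreased signal taken as growth inhibition.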
HCMV antiviral: blocks human cytomegalovirus replication. HFF cells, HCMV-luciferase reporter, 72 h; hits give low values. activity change, negative = inhibition, % at 57.5 µM. 410,000 tested, 4.5% active. AID 1259415; in the data active means activity change below about -60%; inconclusive means no clear call, values can overlap the other calls; inactive means above about -39%
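Luciferase read-out from HCMV-luciferase-infected HFFs (MOI 1 PFU/cell) 72 h post infection at 37C; compounds added after 16 h cell attachment; activity normalized between buffer-only basal and Salinomycin (10uM) inhibitor controls.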
A number is an active result; 0 = inactive; ? = inconclusive; - = no result given; [ ] = another dose, or the depositor's remark. Unless noted, the call rests on the fitted dose curve; in most records, active means well fitted inhibition curve with a large enough effect; inconclusive means small, poorly fitted or top-dose-only effect, or another doubt; inactive means no such curve, though single readings can be large or run the other way.

SMILES | Pf growth 96h | Shiga inhibitor | Cycloheximide cs | Pf growth 48h | HCMV antiviral
O=C(Cc1ccc(Cl)cc1)N/N=C/c1ccncc1 | 0 | 0 | 0 | 0 | 0
COC(=O)c1ccc(/C=C2\SC(=S)N(CCCC(=O)NCCCN3CCOCC3)C2=O)cc1 | 0 | 0 | 0 | ? | ?
CN(C)Cc1cc(C(C)(C)c2cc(CN(C)C)c(O)c(CN(C)C)c2)cc(CN(C)C)c1O | - | 0 | 0 | 4.1µM | 0
COCc1ccc(C(=O)NC2CCSc3ccccc32)cc1 (centres undefined) | 0 | 0 | 0 | 0 | 0
Cc1ccc(N(CC(=O)Nc2c(C)cccc2C)S(C)(=O)=O)cc1 | 0 | 0 | 0 | 0 | 0
C=CCn1c(SCC(=O)c2c(N)n(C3CC3)c(=O)[nH]c2=O)nnc1-c1ccoc1C | ? | - | - | 9.28µM | 0
CCOc1ccc(OCCSc2nc3ccccc3o2)cc1 | - | 0 | 15.4 | 0 | 0
CC1=C(C(=O)Nc2cccnc2)C(c2ccncc2)n2nnnc2N1 (centres undefined) | 0 | 0 | 0 | ? | 0
COc1cccc(N2CCN(Cc3nc(N)nc(Nc4ccccc4)n3)CC2)c1 | 0 | 0 | 0 | 0 | 0
CCCOC(=O)Cn1c(=O)c2cc3c(=O)n(CC(=O)OCCC)c(=O)c3cc2c1=O | 0[5.75 µM] | 0 | 0 | 0 | -72.5
CC(C)(C)c1ccc(N=C2SCC(=O)N2Cc2cccs2)cc1 | 0 | 50 | 47 | ? | 0
CN(C)c1ccc(C(=O)Nc2cccc(-c3nc4cccnc4s3)c2)cc1 | - | - | - | - | 0
O=C(NCCCn1ccnc1)c1nn2c(C(F)(F)F)cc(-c3ccc(Br)cc3)nc2c1Cl | 2.94µM | 0 | 0 | 1.47µM | 0
CCn1c(SCC(=O)NCc2ccco2)nnc1C1CCCC1 | 0 | 0 | 0 | 0 | 0
CCOc1ccc(NC(=O)c2nn(C)cc2Br)cc1 | ? | 0 | 15 | 0 | 0
COc1ccc(C(=O)NC(C(=O)NCC2(N3CCCCC3)CCCCC2)C(C)C)cc1 (centres undefined) | 0 | - | - | ? | -76
CCOC(=O)c1ccc2[nH]c3ccccc3c2c1 | 0 | 63 | 37 | ? | 0
O=C1Cn2nnc(-c3ccccc3)c2C2c3ccccc3CCN12 (centres undefined) | - | - | - | - | 0
Cc1cc(C)cc(NC(=S)/C(=C(\[O-])c2ccc(Cl)cc2Cl)[n+]2ccccc2)c1 | 0 | 0 | 0 | 0 | 0
O=C(NCC(c1ccco1)N1CCCC1)c1ccc(-n2cccn2)cc1 (centres undefined) | - | - | - | - | 0
Cc1cc(=O)oc2cc(OC(C)C(=O)NC3CCN(Cc4ccccc4)CC3)ccc12 (centres undefined) | 0 | 0 | 22.2 | ? | 0
CC(=O)c1ccc(N2CCN(C(=O)c3ccc(NC(=O)C4CCCO4)cc3)CC2)cc1 (centres undefined) | 0 | 0 | 14.2 | ? | 0
CCOc1ccccc1NC(=O)CN1C(=O)C(C)SC(C)C1=O (centres undefined) | ? | 0 | 0 | ? | 0
COc1cc(C2c3c(oc4cc(C)c(C)cc4c3=O)C(=O)N2CCCN2CCOCC2)ccc1O (centres undefined) | - | - | - | - | 0
C=CC[C@@H](CC(=O)N[C@@H](CO)Cc1ccccc1)C(=O)NC[C@@H](OC(=O)[C@@H](CC=C)Cc1ccc(F)cc1)c1ccccc1 | - | - | - | - | 0
SMILES | Pf growth 96h | Shiga inhibitor | Cycloheximide cs | Pf growth 48h | HCMV antiviral
CCOC(=O)c1noc2ncnc(N3CCN(c4cccc(C(F)(F)F)c4)CC3)c12 | - | - | - | - | 0
COC(=O)[C@H]1C[C@H](C(=O)O)[C@@H](C)C1(C)C | 0 | - | - | 0 | -95
CCOC(=O)C1CCCN(S(=O)(=O)c2ccc3[nH]c(=O)oc3c2)C1 (centres undefined) | - | - | - | - | 0
Cc1ccc(N(C)S(=O)(=O)c2ccc3[nH]cc(C(=O)NCCCN4CCOCC4)c(=O)c3c2)cc1C | ? | 0 | 0 | 2.3µM | 0
Nc1cc2nsnc2cc1Br | 0 | 0 | 0 | 0 | -107
CCOC(=O)c1cccc(C2=CC(=O)C[C@H](c3ccc(Cl)cc3)C2)c1 | ? | - | - | 13.1µM | 0
COc1ccc(C)cc1NC(=O)CCc1c(C)nn(-c2ccc(N3CCCCC3)nn2)c1C | 0 | 0 | 18.3 | 0 | 0
Cc1ccc(NC(C(=O)c2ccccc2)c2ccccc2)cc1 (centres undefined) | - | - | - | - | -100
Cc1cccc(C)c1-n1nnnc1C(c1ccnc2ccccc12)N1CCN(C(=O)OC(C)(C)C)CC1 (centres undefined) | - | - | - | - | 0
O=C(CCC1CCN(Cc2ccc(Cl)cc2)CC1)NC1CC1 | 1µM | 0 | 0 | 0 | 0
CC(NC(=O)COC(=O)CN1C(=O)NC2(CCCC2)C1=O)c1ccc(F)cc1 (centres undefined) | - | - | - | - | 0
Cc1cc(C)n(/N=C/c2ccc(O)cc2)c(=O)c1C#N | 0 | 0 | 0 | 0 | 0
O=C(N/N=C/c1ccc(O)cc1O)c1ccc(NC(=O)C2CCCCC2)cc1 | ? | 0 | 0 | ? | 0
CSc1nc(S(=O)(=O)c2ccccc2)c(Cl)s1 | 0[1.15 µM] | 0 | 0 | ? | 0
COc1ccc(NC(=O)c2ccc(Oc3ncccn3)cc2)cc1 | 0 | 57 | 22 | 0 | 0
O=C(c1ccccc1)N1CCN(CC#Cc2ccccc2)CC1 | 0 | 82 | 29 | 0 | 0
COC(C)c1oc2c(C)c3oc(=O)cc(C)c3cc2c1C (centres undefined) | - | - | - | - | 0
O=C(COc1cccc(NC(=O)c2ccccc2)c1)c1ccccc1 | 0 | 0 | 0 | 0 | 0
Cc1ccc(SCCn2nc(C(=O)O)c3ccccc3c2=O)cc1 | 0 | 0 | 0 | 0 | 0
Cc1cc(CNCc2c(C(=O)N3CCCCCCC3)nc3ccc(Cl)cn23)nn1C | 0 | 0 | 0 | ? | 0
CCOc1ccc(S(=O)(=O)Nc2cc(OC)ccc2OC)cc1 | 0 | 0 | 0 | 0 | -64
CCOc1ccc(NC(=O)CSc2ncc(S(=O)(=O)c3ccc(F)c(C)c3)c(=O)[nH]2)cc1 | - | - | - | - | 0
Cc1cc(C)nc(-n2nc(C)c(Br)c2Nc2ccc(Br)cc2)n1 | - | 0 | 0 | 3.7µM | 0
CC(C)(C)NC(=O)[C@H]1CN(Cc2cccnc2)CCN1C[C@@H](O)C[C@@H](Cc1ccccc1)C(=O)N[C@H]1c2ccccc2C[C@H]1O | 0 | 0 | 0 | 11µM | -
CCc1cc2c(=O)n(CC(C)C)cnc2s1 | 0 | 63 | 48 | 0 | 0
SMILES | Pf growth 96h | Shiga inhibitor | Cycloheximide cs | Pf growth 48h | HCMV antiviral
Cc1ccc(O)c(C(=O)c2cnc3c(c2)CN(CCC(C)C)C(=O)N3)c1 | 5.2µM | 0 | 0 | 2.9µM | 0
O=C(NC1C2CC3CC(C2)CC1C3)C1CC1 (centres undefined) | 0 | 0 | 0 | 7.4µM | 0
Cc1nnc(C)n1/N=C/c1cc(Br)cc(Br)c1O | ? | 0 | 0 | ? | 0
O=C(Nc1ccccc1)Nc1ccc(C(=O)N2CCOCC2)cc1 | 0 | 62 | 46 | 0 | 0
CC(=Cc1ccccc1)C=C1SC(=S)N(CCCC(=O)Nc2ccc(C(=O)O)cc2)C1=O | - | - | - | - | 0
CC(/C=N/NC(=O)COc1ccccc1C)=N\NC(=O)COc1ccccc1C | ? | 0 | 0 | 0 | 0
CCOc1ccc(C2=NNC(c3cccs3)=Nc3ccc(OC)cc32)cc1OCC | 0 | 52 | 27 | 12µM | 0
CC(=O)c1ccc(OCCCC(=O)Nc2cccc(S(=O)(=O)N3CCCCC3)c2)cc1 | ? | - | - | 13µM | 0
COc1cc(OC)cc(C(=O)NC2=NCCS2)c1 | 0 | 0 | 0 | - | 0
N=c1c(C(=O)NCc2ccccc2)cc2c(=O)n3ccccc3nc2n1CCCN1CCOCC1 | 0 | 0 | 0 | 5.9µM | 0
Cc1ccc(C)c(Cn2c(C(C)NC(=O)c3ccc(F)cc3)nc3ccccc32)c1 (centres undefined) | - | - | - | - | 0
CC(C)NC(=O)c1cc2ccccc2o1 | 0 | 0 | 0 | 0 | 0
